Assay results as given in the supplement of paper PMC11732987, “Enantioselective OTUD7B fragment discovery through chemoproteomics screening and high-throughput optimisation” (Communications Chemistry, 2025).

Legend:
Assay in all cases: log2 ratio of Biotin-Ahx-Ub-VS probe labelling (fragment/DMSO); higher = less target engagement (more negative = stronger competition), active = hit call of the paper (q ≤ 0.05, log2 ratio ≤ -1)
Conditions in all cases: compound concentration: 200 uM; treatment time: 3 h
[1] = target: T1, OTUD6B (UniProt Q8N6M0)
T1 sequence (whole entry): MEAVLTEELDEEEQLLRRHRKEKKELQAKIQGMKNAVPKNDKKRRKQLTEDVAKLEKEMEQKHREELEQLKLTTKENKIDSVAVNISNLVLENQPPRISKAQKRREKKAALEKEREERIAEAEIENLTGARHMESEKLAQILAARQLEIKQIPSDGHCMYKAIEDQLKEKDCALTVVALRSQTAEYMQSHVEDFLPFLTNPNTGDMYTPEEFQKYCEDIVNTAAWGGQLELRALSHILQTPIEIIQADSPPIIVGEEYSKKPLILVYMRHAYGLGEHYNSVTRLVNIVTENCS
Summary of the method: (§1)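 Fragment (200 µM) or vehicle was incubated for 3 h with triplicate HEK293T lysate samples of 495 µg, which were then treated with Biotin-Ahx-Ub-VS at 0.5 µM final for 1 h. Labelled DUBs were enriched on NeutrAvidin, digested with LysC and trypsin, and analysed by diaPASEF LC-MS/MS. Values are average log2 fragment/vehicle ratios from an unpaired t-test on global-median-normalised Spectronaut label-free quantities, using proteins with ≥2 unique peptides.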

[2] = target: T2, OTUD7B (UniProt Q6GQQ9)
T2 sequence (whole entry): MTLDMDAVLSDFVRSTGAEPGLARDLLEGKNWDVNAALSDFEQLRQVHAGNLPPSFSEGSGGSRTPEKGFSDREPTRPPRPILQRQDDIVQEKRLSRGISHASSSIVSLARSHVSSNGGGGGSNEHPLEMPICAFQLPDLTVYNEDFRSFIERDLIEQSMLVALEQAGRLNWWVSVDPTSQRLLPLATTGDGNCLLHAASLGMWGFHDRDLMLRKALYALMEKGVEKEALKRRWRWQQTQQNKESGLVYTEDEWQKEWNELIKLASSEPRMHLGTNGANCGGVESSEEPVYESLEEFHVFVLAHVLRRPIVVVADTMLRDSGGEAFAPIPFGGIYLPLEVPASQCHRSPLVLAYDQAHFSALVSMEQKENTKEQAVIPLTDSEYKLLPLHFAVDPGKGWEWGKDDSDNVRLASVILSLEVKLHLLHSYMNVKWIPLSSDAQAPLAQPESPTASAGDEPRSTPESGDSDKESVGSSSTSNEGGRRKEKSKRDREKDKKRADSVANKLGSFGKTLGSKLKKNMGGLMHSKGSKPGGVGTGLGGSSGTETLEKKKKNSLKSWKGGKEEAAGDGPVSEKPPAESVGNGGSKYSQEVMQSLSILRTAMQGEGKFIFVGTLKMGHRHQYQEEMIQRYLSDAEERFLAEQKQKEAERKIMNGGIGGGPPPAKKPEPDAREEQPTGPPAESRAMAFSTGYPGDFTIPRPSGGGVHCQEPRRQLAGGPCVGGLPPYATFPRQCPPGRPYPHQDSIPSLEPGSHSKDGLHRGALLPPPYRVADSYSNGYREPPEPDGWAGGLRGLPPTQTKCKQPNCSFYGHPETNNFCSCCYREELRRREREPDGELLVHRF
Summary of the method: as §1

[3] = target: PRPF8 (UniProt Q6P2Q9)
Summary of the method: as §1

[4] = target: T3, PSMD7 (UniProt P51665)
T3 sequence (whole entry): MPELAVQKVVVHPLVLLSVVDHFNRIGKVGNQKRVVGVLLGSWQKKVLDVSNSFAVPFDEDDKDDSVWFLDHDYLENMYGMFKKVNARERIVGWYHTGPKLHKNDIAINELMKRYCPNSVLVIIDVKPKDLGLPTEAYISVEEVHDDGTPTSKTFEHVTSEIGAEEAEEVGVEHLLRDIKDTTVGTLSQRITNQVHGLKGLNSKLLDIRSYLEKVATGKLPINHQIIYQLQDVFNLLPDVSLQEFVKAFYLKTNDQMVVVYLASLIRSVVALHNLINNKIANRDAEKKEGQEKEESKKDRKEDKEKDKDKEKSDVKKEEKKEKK
Summary of the method: as §1

[5] = target: UCHL1 (UniProt P09936)
Summary of the method: as §1

[6] = target: T4, UCHL3 (UniProt P15374)
T4 sequence (whole entry): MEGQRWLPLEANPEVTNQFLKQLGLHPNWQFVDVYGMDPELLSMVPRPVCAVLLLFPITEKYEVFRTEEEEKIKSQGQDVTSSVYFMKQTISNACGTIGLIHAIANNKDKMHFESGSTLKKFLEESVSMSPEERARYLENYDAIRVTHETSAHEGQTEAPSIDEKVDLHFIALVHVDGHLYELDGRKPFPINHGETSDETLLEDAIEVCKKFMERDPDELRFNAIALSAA
Summary of the method: as §1

[7] = target: T5, UCHL5 (UniProt Q9Y5K5)
T5 sequence (whole entry): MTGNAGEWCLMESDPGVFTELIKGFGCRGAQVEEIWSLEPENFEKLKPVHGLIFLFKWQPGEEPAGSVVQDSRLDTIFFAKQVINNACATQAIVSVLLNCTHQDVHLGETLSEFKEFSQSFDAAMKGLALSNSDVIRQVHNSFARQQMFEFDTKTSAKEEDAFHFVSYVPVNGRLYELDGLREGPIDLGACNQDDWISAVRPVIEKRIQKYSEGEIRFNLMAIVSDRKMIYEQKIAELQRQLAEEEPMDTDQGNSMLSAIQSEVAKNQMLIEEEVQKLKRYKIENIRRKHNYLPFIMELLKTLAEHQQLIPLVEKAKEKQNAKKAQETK
Summary of the method: as §1

[8] = target: USP10 (UniProt Q14694)
Summary of the method: as §1

[9] = target: T6, USP15 (UniProt Q9Y4E8)
T6 sequence (whole entry): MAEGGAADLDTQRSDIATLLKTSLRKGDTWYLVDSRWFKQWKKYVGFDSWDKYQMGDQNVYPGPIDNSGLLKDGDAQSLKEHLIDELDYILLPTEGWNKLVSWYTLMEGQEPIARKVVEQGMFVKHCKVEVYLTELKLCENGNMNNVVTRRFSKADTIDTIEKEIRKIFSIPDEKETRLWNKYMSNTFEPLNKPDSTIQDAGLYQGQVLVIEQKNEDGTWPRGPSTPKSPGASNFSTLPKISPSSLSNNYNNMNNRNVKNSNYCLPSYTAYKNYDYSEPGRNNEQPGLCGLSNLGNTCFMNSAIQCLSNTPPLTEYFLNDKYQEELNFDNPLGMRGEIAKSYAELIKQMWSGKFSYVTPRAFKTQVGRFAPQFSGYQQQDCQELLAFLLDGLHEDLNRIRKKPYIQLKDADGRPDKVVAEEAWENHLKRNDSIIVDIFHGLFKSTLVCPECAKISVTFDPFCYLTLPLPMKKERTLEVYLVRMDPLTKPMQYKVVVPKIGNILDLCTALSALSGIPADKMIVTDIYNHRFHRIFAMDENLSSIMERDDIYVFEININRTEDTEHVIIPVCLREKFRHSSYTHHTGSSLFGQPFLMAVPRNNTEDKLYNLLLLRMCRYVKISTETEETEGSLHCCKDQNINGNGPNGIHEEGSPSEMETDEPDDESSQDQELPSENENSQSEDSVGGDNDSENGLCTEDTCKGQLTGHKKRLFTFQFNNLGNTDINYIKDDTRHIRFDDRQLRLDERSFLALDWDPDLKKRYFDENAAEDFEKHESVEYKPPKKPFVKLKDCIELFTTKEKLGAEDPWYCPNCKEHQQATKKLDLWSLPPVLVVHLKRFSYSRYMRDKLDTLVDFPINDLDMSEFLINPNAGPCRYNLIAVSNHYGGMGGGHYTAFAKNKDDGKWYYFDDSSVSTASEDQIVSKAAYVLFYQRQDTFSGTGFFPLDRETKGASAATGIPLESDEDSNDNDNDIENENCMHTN
Summary of the method: as §1

[10] = target: USP16 (UniProt Q9Y5T5)
Summary of the method: as §1

Measured: log2 ratio of Biotin-Ahx-Ub-VS probe labelling

Sequence of USP16 (Q9Y5T5 whole entry, looked up): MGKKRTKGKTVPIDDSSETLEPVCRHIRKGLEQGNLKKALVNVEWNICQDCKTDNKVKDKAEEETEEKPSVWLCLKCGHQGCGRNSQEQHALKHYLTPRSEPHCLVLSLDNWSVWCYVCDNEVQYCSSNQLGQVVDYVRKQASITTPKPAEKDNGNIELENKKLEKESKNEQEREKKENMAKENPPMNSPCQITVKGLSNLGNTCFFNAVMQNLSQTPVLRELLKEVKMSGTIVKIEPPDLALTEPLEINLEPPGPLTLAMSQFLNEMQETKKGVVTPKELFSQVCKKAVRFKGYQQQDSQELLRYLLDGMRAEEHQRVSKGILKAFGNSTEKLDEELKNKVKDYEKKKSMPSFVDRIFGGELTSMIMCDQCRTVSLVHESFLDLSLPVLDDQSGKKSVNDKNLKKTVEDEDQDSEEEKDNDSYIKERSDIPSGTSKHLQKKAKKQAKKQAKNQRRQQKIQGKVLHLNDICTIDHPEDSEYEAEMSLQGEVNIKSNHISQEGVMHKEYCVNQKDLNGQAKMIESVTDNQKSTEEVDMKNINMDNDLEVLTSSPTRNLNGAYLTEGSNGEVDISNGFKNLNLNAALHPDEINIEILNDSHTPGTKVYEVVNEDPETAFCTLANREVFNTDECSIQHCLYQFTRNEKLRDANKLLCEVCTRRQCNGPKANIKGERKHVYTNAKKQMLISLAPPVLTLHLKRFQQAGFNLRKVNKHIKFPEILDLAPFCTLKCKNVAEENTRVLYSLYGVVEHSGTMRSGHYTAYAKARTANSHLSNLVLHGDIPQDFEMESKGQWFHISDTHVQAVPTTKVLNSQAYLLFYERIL
Sequence of UCHL1 (P09936 whole entry, looked up): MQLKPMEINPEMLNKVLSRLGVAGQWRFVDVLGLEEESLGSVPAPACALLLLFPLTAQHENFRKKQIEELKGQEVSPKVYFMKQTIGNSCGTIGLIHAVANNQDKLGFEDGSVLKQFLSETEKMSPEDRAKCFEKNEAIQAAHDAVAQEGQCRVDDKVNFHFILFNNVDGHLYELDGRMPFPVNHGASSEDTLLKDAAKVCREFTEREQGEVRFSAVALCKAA
Sequence of USP10 (Q14694 whole entry): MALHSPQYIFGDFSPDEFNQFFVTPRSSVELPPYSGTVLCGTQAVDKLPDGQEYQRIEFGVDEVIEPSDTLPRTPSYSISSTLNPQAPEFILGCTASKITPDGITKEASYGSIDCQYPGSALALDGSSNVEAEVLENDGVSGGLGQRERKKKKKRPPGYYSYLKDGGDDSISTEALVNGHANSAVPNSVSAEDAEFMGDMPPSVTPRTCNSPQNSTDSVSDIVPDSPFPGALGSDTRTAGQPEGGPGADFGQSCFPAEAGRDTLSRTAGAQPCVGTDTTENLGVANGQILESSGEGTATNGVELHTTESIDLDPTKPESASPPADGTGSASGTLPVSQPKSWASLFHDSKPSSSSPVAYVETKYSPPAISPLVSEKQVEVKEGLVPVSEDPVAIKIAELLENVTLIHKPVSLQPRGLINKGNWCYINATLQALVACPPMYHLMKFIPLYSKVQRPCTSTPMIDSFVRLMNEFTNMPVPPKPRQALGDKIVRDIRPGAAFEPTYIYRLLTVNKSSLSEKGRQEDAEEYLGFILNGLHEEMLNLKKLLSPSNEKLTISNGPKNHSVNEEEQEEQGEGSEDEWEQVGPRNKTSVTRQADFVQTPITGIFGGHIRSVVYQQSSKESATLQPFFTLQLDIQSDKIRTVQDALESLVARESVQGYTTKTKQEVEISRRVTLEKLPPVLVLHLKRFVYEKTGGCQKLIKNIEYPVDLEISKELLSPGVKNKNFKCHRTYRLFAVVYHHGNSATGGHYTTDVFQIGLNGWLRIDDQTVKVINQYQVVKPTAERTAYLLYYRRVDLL

O=C(CCl)Nc1ccc(Cl)c(F)c1
active: [2] -1.15 | [5] -1.36
inactive: [1] -0.448 | [3] 0.0807 | [4] -0.221 | [6] -0.216 | [7] -0.398 | [8] -0.142 | [9] -0.331 | [10] 0.323
